Assay [1] is described as follows: P-glycoprotein substrates identified in KB-8-5-11 adenocarcinoma cell line, qHTS therapeutic library screen (AID 1346987). Also: nearly all actives have a fitted effect of over 65% in size. Also: potency is read from the fitted curve at half-maximal effect. Particulars: outcome: dose series up to 44.5 µM unless noted. The essentials: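 Human cervical adenocarcinoma KB-8-5-11 cells, selected in colchicine to over-express P-gp and assayed without it, were exposed for 72 h to titrated compounds. An ATP-based luminescent viability signal gave AC50.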
Background: In qHTS, concentration-response curves come from the screen itself.

Assay [2] is described as follows: Natriuretic polypeptide receptor (hNpr1) antagonism - Pilot counterscreen GloSensor control cell line (AID 1347045; calls by dose curve; also: potency is read from the fitted curve at half-maximal effect). The essentials: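 The SNP-driven cGMP luminescence signal (50 uM, 20 min, room temperature) was measured in GloSensor HEK293 control cells. Compounds were tested as a LOPAC titration series and preincubated for 30-50 min.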
On the technique in general: The purpose of a counterscreen is to sort out artefacts and off-target activity.

Assay [3] addresses Atrial natriuretic peptide receptor 1 (Homo sapiens) (UniProt P16066). Nature of the assay: Natriuretic polypeptide receptor (hNpr1) antagonism - Pilot screen (AID 1347049; calls by dose curve;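 also: HEK293 cells with hNpr1 and GloSensor cGMP luciferase stimulated by 0.1 nM hNppA; agonist-evoked cGMP luminescence read 20 min after hNppA addition; series mostly up to about 58 µM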). The essentials: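 Receptor antagonism read as cGMP-dependent luminescence in hNpr1/pGS-40F HEK293 cells: pre-read after 30 min compound exposure, post-read 20 min after hNppA agonist at 0.1 nM final, all at room temperature, protected from light; A-71915 titration as control.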

Assay [4] has as its target Atrial natriuretic peptide receptor 2 (Homo sapiens) (UniProt P20594). Briefly: Natriuretic polypeptide receptor (hNpr2) antagonism - Pilot subtype selectivity assay (AID 1347050; calls by dose curve; also: potency is read from the fitted curve at half-maximal effect). In a few lines: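 Antagonist mode: compounds (LOPAC1280, seven 1:5 dilutions) added 30 min before 1 nM hNppC stimulation of hNpr2-HEK293 cGMP-sensor cells; luminescence read before and 20 min after agonist at ambient temperature.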

Assay [5] addresses T1, Tyrosine-protein phosphatase non-receptor type substrate 1 (Homo sapiens) + Leukocyte surface antigen CD47 (Homo sapiens) (UniProt P78324+Q08722). Briefly: CD47-SIRPalpha protein protein interaction - LANCE assay qHTS validation (AID 1347057; active = well fitted curve in the direction sought with a large enough effect in the signal ratio, with a control signal flat, not every such curve was filed as active; the % refers to the signal ratio; also: series mostly up to about 38 µM). In a few lines:
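Inhibition of soluble CD47/SIRPalpha ectodomain association by titrated compounds, measured as 665/615 nm time-resolved FRET ratio after sequential 30 min room-temperature incubations.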
On the technique in general: Time-resolved FRET reads energy transfer from a long-lived donor to a nearby acceptor.

For assay [6], the target named is T1, Tyrosine-protein phosphatase non-receptor type substrate 1 (Homo sapiens) + Leukocyte surface antigen CD47 (Homo sapiens). Briefly: CD47-SIRPalpha protein protein interaction - HTRF assay qHTS validation (AID 1347058; active = well fitted curve in the direction sought with a large enough effect in the signal ratio, not every such curve was filed as active; the % refers to the signal ratio; also: series mostly up to about 38 µM). In a few lines:
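Soluble extracellular domains (6His-CD47, Avi-tag-biotinylated SIRPalpha) in PBS pH 7.4 with 0.05% IGEPAL CA-630. Compounds were preincubated 30 min at RT with CD47 and anti-His-Eu, then SIRPalpha and SAV-XL665 were added. TR-FRET 665/615 ratio.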

Assay [7] shares this target. Briefly: CD47-SIRPalpha protein protein interaction - Alpha assay qHTS validation (AID 1347059).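 Also: bead proximity luminescence from CD47 binding SIRPalpha after compound preincubation with SIRPalpha.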 Also: potency is read from the fitted curve at half-maximal effect. In a few lines:
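AlphaScreen signal between CD47-His (12.5 nM) and biotin-SIRPalpha (25 nM) soluble extracellular domains, bead-captured via Ni-NTA and streptavidin. Compounds, in 7-point titrations, met SIRPalpha 30 min before CD47; PBS pH 7.4 with 0.05% IGEPAL.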

In assay [8] the target is Parathyroid hormone/parathyroid hormone-related peptide receptor (Homo sapiens) (UniProt Q03431). Briefly: qHTS for PTHR1 Agonists: Optimization Screen against the NCGC LOPAC library (AID 1347079).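 Also: GloSensor cAMP luminescence in HEK-293 GP2 cells expressing human PTHR1 with IBMX.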 Also: potency is read from the fitted curve at half-maximal effect. The essentials:
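Signal increase flags agonism. GP2 cells, derived from HEK-293, express human PTHR1 and a GloSensor cAMP construct.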

Assay [9] is described as follows: qHTS of pediatric cancer cell lines to identify multiple opportunities for drug repurposing: Primary screen for TC32 cells (AID 1347089). Also: nearly all actives have a fitted effect of over 60% in size. Also: potency is read from the fitted curve at half-maximal effect. In a few lines: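 Luminescent CellTiter-Glo read-out of metabolically active TC32 cells after 48 h compound exposure. Primary: MIPE 11-point, 0.78 nM–46 µM; NPC 8-point, 0.59 nM–46 µM. Confirmatory: 11-point dilutions.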
Assay [10] can be described thus: NS1 protein of Zika virus - qHTS assay to identify small molecule inhibitors in human HEK 293 cells (AID 1347053). Also: nearly all actives have a fitted effect of over 55% in size. Also: potency is read from the fitted curve at half-maximal effect. The essentials:
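Read-out is a two-antibody TR-FRET for ZIKV NS1, normalized between uninfected cells and infected cells. Compound added 1 h before MR766 infection at MOI 0.5; human HEK 293 cells incubated 24 h, 37 C.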

Molecules are shown by their SMILES. Several values for one entry are separate records, joined by “and”; a condition that tells them apart may be missing. Identical values can stand only once. Inconclusive results are not listed. Some compounds were tested as several samples or in several runs, with calls that do not always agree. Activity calls are given as the source filed them. Unless noted, calls follow the shape of the dose curve; as a rule, active = well fitted curve in the direction sought with a large enough effect; inconclusive = small, poorly fitted or top-dose-only effect, or another doubt; inactive = no such curve, though single readings can be large; an effect the other way counts as inactive or inconclusive.

Atrial natriuretic peptide receptor 1 (Homo sapiens), sequence (P16066 whole entry, looked up): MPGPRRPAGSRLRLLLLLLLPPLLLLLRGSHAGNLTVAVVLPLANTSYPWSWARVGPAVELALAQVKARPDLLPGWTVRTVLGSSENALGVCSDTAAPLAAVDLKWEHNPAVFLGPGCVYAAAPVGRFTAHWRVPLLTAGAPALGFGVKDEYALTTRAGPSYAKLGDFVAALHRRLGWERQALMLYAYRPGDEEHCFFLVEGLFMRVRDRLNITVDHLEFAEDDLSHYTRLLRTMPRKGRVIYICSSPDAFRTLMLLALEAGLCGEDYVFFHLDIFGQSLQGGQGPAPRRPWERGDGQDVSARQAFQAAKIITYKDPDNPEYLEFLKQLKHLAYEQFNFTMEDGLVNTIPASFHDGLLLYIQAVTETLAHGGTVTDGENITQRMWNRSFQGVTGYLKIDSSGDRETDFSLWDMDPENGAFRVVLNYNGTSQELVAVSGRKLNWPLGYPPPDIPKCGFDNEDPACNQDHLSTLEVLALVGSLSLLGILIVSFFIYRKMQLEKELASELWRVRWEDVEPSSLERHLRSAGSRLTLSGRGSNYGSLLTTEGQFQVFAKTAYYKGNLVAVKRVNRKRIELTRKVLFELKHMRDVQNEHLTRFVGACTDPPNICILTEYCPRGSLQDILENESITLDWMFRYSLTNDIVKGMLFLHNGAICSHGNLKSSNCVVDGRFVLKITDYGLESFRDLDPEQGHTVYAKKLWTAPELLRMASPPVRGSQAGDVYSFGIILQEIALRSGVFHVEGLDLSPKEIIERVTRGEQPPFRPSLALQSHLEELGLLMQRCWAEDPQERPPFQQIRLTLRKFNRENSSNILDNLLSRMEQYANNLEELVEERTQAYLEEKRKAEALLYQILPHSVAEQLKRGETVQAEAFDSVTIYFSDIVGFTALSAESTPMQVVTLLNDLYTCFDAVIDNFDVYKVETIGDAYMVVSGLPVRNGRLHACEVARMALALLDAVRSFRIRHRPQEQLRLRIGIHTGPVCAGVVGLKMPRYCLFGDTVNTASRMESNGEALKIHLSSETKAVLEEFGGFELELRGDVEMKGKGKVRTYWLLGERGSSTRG
Atrial natriuretic peptide receptor 2 (Homo sapiens), sequence (P20594 whole entry, looked up): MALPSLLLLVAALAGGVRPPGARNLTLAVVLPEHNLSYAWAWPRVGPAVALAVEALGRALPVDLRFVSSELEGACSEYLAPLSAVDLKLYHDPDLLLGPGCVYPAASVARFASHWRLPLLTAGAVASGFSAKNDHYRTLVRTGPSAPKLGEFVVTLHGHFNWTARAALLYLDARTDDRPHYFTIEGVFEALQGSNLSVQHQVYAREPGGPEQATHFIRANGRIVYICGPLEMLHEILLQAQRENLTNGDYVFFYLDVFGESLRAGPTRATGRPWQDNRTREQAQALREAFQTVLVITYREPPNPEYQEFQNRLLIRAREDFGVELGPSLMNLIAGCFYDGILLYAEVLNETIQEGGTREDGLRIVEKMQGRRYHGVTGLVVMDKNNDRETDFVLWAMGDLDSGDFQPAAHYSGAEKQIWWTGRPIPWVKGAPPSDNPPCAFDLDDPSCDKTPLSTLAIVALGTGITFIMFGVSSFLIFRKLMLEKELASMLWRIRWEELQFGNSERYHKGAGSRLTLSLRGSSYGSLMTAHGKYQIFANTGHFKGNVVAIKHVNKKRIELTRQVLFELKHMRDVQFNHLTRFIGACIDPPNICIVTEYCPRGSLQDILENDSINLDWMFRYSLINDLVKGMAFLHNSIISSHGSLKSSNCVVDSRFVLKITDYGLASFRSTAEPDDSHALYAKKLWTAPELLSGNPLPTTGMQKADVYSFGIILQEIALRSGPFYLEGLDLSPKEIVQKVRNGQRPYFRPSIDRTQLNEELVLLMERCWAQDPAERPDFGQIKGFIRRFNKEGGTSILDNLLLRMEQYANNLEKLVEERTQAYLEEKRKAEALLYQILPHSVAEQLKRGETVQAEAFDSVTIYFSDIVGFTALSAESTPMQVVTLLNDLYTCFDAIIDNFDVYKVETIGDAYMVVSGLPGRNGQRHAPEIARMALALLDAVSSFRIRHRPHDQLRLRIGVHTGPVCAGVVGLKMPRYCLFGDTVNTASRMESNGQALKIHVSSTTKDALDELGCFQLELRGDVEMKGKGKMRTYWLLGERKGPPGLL
Parathyroid hormone/parathyroid hormone-related peptide receptor (Homo sapiens), sequence (Q03431 whole entry, looked up): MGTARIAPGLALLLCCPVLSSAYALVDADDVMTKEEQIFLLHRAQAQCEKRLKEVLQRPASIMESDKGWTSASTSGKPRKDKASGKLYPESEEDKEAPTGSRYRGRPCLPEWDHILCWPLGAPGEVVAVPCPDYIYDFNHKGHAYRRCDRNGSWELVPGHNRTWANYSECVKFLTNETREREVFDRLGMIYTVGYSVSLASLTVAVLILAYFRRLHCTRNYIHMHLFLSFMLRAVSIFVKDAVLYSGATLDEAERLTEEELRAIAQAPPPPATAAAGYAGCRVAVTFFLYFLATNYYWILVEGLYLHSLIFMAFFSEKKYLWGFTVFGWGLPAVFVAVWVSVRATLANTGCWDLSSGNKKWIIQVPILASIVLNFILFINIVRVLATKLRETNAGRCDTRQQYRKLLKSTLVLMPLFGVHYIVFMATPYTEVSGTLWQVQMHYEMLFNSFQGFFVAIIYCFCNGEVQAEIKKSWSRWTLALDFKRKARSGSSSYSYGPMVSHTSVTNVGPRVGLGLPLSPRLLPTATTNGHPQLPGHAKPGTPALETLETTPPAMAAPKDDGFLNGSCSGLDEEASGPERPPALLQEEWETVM
T1 sequence (P78324 whole entry, looked up, the tested form may be a part): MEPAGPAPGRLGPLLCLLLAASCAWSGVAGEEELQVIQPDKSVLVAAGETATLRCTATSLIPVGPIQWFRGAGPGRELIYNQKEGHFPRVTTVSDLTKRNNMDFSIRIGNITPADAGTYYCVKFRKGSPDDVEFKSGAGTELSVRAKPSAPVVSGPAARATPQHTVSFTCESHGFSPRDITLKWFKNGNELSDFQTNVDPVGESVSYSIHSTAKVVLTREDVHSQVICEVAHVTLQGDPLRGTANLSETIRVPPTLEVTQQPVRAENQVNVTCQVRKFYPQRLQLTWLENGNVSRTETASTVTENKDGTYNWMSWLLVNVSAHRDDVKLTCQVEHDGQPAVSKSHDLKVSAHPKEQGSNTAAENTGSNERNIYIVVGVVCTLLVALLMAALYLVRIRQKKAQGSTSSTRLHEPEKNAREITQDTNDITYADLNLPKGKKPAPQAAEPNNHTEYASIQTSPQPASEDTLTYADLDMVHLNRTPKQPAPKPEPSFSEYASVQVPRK
T1 sequence (Q08722 whole entry, looked up, the tested form may be a part): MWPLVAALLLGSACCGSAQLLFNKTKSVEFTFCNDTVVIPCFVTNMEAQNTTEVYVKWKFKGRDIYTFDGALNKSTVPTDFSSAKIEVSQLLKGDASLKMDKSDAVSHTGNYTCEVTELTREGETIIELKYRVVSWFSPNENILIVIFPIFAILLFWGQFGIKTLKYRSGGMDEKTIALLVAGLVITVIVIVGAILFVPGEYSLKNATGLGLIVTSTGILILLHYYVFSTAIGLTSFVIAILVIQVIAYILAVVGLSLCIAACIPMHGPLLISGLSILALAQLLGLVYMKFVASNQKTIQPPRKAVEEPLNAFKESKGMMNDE

In the case of `COc1ccc2[nH]cc(CCNC(C)=O)c2c1`, the Potency result in assay [1], in assay [2], in assay [3], in assay [4], in assay [7] and in [8] was “inactive” each time. In addition, the Potency entry in assay [9] is “inactive”. For the same molecule, the result in assay [5] and in [6] was inactive.
For the molecule `CCCCc1oc2ccccc2c1C(=O)c1cc(I)c(OCCN(CC)CC)c(I)c1`, the Potency entry in assay [1], in [2], in [3], in assay [4], in assay [7] and in [8] was “inactive” in each case. Moreover, in assay [9], the Potency entry was “inactive”. In addition, the result in assay [5] and in assay [6] was inactive.
For `O=C1N(c2ccccc2)c2ccccc2C1(Cc1ccncc1)Cc1ccncc1`, the Potency result in [1], in [2], in assay [3], in [10], in assay [7] and in assay [8] was “inactive” in each case. In addition, in assay [9], the Potency result was “inactive”. For the same molecule, the outcome in assay [5] and in assay [6] was inactive.
As to `CC(C(=O)O)c1cccc(C(=O)c2ccccc2)c1` (configuration not stated), the Potency entry in assay [1], in assay [3], in [4], in [8] and in assay [9] was “inactive” each time.
Regarding `NCCc1cnc[nH]1`, the Potency result in assay [1], in [2], in assay [3], in assay [4], in assay [7] and in assay [8] was “inactive” throughout. For the same molecule, the Potency entry in assay [9] was “inactive”. The outcome in assay [5] and in assay [6] was inactive.
As to `Clc1ccccc1C(c1ccccc1)(c1ccccc1)n1ccnc1`, in assay [1], the Potency was 9.88 µM (active). In addition, the Potency entry in assay [3], in assay [4], in assay [7], in assay [8] and in assay [9] was “inactive” throughout. Further, the result in assay [5] and in [6] was inactive.
Consider `CN1C(C(=O)Nc2ccccn2)=C(O)c2ccccc2S1(=O)=O`, for which the Potency entry in assay [1], in assay [2], in assay [3], in assay [4], in assay [7] and in [8] was “inactive” in each case. Moreover, the Potency entry in assay [9] is “inactive”. Also, the result in assay [5] was inactive.
For the molecule `Cc1ccc(C(=O)Nc2ccc(S(=O)(=O)O)c3cc(S(=O)(=O)O)cc(S(=O)(=O)O)c23)cc1NC(=O)c1cccc(NC(=O)Nc2cccc(C(=O)Nc3cc(C(=O)Nc4ccc(S(=O)(=O)O)c5cc(S(=O)(=O)O)cc(S(=O)(=O)O)c45)ccc3C)c2)c1`, the Potency result in assay [1], in [2], in assay [3], in [4], in assay [7] and in assay [8] was “inactive” throughout. In assay [9], the Potency result is “inactive”. In [5], the result was inactive.
As to `COc1cc2nc(N3CCN(C(=O)c4ccco4)CC3)nc(N)c2cc1OC`, the Potency entry in [1], in assay [2], in [3], in assay [4], in assay [7] and in assay [8] was “inactive” in each case. Besides, the Potency entry in [9] is “inactive”. The outcome in assay [5] and in assay [6] was inactive.
Regarding `COc1cc2nc(N3CCN(C(=O)C4COc5ccccc5O4)CC3)nc(N)c2cc1OC` (configuration not stated), the Potency result in assay [1], in [3], in [4], in [10], in assay [7] and in assay [8] was “inactive” throughout. Moreover, the Potency result in assay [9] is “inactive”. Also, the result in assay [5] and in [6] was inactive.
With `CN1C2CCC1CC(OC(=O)C(CO)c1ccccc1)C2` (configuration not stated), the Potency entry in assay [1], in [2], in assay [3], in [4], in assay [7] and in assay [8] was “inactive” throughout. The Potency result in assay [9] was “inactive”. Further, the outcome in [5] and in assay [6] was inactive.
`Cc1cnc(C(=O)NCCc2ccc(S(=O)(=O)NC(=O)NC3CCCCC3)cc2)cn1`: the Potency result in assay [1], in assay [3], in assay [4], in assay [10], in [8] and in [9] was “inactive” throughout.
Consider `COc1cc2c(c(OC)c1OC)-c1ccc(OC)c(=O)cc1[C@@H](NC(C)=O)CC2`, for which the Potency in [1] was 23.1 µM (active) and 132 nM (active); in [9], 7.5 nM (active) and 1.3 nM (active). The Potency entry in assay [2], in [3], in assay [7] and in assay [8] was “inactive” each time. Besides, the result in [5] was inactive.
Regarding `CC(C)NCC(O)c1ccc(O)c(O)c1` (configuration not stated), the Potency entry in [1], in assay [3], in assay [4], in assay [10], in assay [7] and in [9] was “inactive” each time. For the same molecule, the outcome in assay [5] and in assay [6] was inactive. Besides, the Potency in [8] was 0.0119 µM (active).
For the molecule `Cc1cn([C@H]2C[C@H](N=[N+]=[N-])[C@@H](CO)O2)c(=O)[nH]c1=O`, the Potency result in assay [1], in assay [3], in assay [4], in [8] and in [9] was “inactive” each time.
Consider `COC(=O)Nc1nc2ccc(C(=O)c3cccs3)cc2[nH]1`, for which the Potency is 6.6 nM (active) and 326 nM (active) in assay [1]; 46.6 nM (active) and 236 nM (active) in [9]. The Potency result in assay [2], in assay [3], in assay [7] and in assay [8] was “inactive” in each case. The result in [5] was inactive.
As for `N[C@@H](Cc1c[nH]c2ccc(O)cc12)C(=O)O`, the Potency entry in assay [1], in [2], in [3], in [4], in assay [7] and in assay [8] was “inactive” each time. In addition, in assay [9], the Potency entry is “inactive”. Also, the outcome in assay [5] and in [6] was inactive.
Regarding `CS(=O)(=O)Nc1ccc([N+](=O)[O-])cc1Oc1ccccc1`, the Potency result in assay [1], in [3], in [4], in assay [10], in [8] and in [9] was “inactive” each time.
`NC12CC3CC(CC(C3)C1)C2`: the Potency result in assay [1], in assay [2], in assay [3], in assay [4], in assay [7] and in assay [8] was “inactive” in each case. For the same molecule, in [9], the Potency entry was “inactive”. For the same molecule, the result in [5] and in assay [6] was inactive.
Regarding `CN(C)CCC=C1c2ccccc2C=Cc2ccccc21`, the Potency entry in assay [1], in assay [2], in assay [7], in assay [8] and in assay [9] was “inactive” throughout. In addition, in [4], the Potency is 16.5 µM (active). In addition, the outcome in [5] and in assay [6] was inactive.
As to `COc1cc2nc(N(C)CCCNC(=O)C3CCCO3)nc(N)c2cc1OC` (configuration not stated), the Potency entry in assay [1], in [3], in assay [4], in [7], in [8] and in assay [9] was “inactive” in each case. The result in [5] and in assay [6] was inactive.
As for `O=C1c2c(O)ccc(O)c2C(=O)c2c(NCCNCCO)ccc(NCCNCCO)c21`, the Potency in assay [1] was 5.26 µM (active); in [2] it was 10.4 µM (active); in assay [10], 0.833 µM (active); in assay [7], 0.826 µM (active); in [9], 658 nM (active) and 59.2 nM (active). The Potency entry in [8] is “inactive”.
Consider `CN(Cc1cnc2nc(N)nc(N)c2n1)c1ccc(C(=O)N[C@@H](CCC(=O)O)C(=O)O)cc1`, for which the Potency in assay [1] was 10.3 nM (active) and 37.2 nM (active); in assay [9], 6.6 nM (active). In addition, the Potency entry in [3], in assay [4], in assay [10], in [7] and in assay [8] was “inactive” throughout. Moreover, the result in assay [5] was inactive.
In the case of `Clc1ccc2nsnc2c1NC1=NCCN1`, the Potency result in assay [1], in assay [3], in assay [4], in [10], in assay [8] and in assay [9] was “inactive” each time.
Take `C[C@@H]1CC(=O)NN=C1c1ccc(NN=C(C#N)C#N)cc1`: the Potency result in assay [1] and in assay [9] was “inactive” throughout. For the same molecule, the Potency entry in assay [10] is “inactive and 14.8 µM (active)”.
Consider `CN1CCN(C2=Nc3cc(Cl)ccc3Nc3ccccc32)CC1`, for which the Potency entry in assay [2], in [3], in assay [7], in assay [8] and in assay [9] was “inactive” in each case. For the same molecule, in assay [4], the Potency was 10.4 µM (active). Besides, the result in [5] and in assay [6] was inactive.
